Bioassay records deposited in PubChem by Broad Institute.
miR-122 inh: raises miR-122 sensor activity in Huh7 cells. Huh7 psiCHECK-miR122 Renilla luciferase sensor, 48 h. activation, % at 12.5 µM. actives 0.14% (n = 340,000);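 active means mean activation of 30% or more, with every replicate also reaching 30%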;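 further: 0% = median of neutral control wells and 100% = median of positive control wells; higher luciferase signal means stronger suppression of miR-122 activity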
An asterisk follows results filed as active. The full list was thinned out, with hits kept by preference.

SMILES | miR-122 inh
CC(=O)N(C)C[C@@H]1Oc2cc(C#C[C@H](C)O)ccc2S(=O)(=O)N([C@@H](C)CO)C[C@@H]1C | -1
C[C@H]1CN([C@@H](C)CO)S(=O)(=O)c2ccc(-c3cccc(C#N)c3)cc2O[C@@H]1CN(C)C(=O)c1ccccc1 | -2
C[C@H](CO)N1C[C@H](C)[C@@H](CN(C)CC2CCOCC2)Oc2ncc(-c3ccc(F)cc3)cc2C1=O | 2
O=c1c2c3c(sc2nc2n1CCC2)CCCC3 | 32*
CC(C)CC#Cc1cnc2c(c1)C(=O)N([C@H](C)CO)C[C@H](C)[C@H](CN(C)S(=O)(=O)c1ccccc1)O2 | 10
C[C@@H](O)C#Cc1ccc2c(c1)O[C@@H](CN(C)Cc1cncnc1)[C@@H](C)CN([C@@H](C)CO)S2(=O)=O | 2
COCC(=O)Nc1ccc2c(c1)OC[C@H](C)N(C(C)=O)C[C@@H](C)[C@H](OC)CN(C)C2=O | -2
Cc1ccc(-n2c(Cc3ccccc3)n[nH]c2=S)cc1 | 41*
COc1ccc(-c2cnc3c(c2)C(=O)N([C@@H](C)CO)C[C@H](C)[C@@H](CN(C)Cc2ccccn2)O3)cc1 | -2
C[C@H]1CN([C@@H](C)CO)C(=O)c2cc(Br)cnc2O[C@@H]1CN(C)Cc1ccc2c(c1)OCO2 | 9
C[C@H](O)C#Cc1ccc2c(c1)O[C@@H](CN(C)Cc1cncnc1)[C@@H](C)CN([C@@H](C)CO)S2(=O)=O | 10
CCCC#Cc1ccc2c(c1)O[C@H](CN(C)C(=O)c1ccccn1)[C@@H](C)CN([C@H](C)CO)S2(=O)=O | -128
CCCNC(=O)C[C@@H]1CC[C@H]2[C@H](COc3ccc(NC(=O)Nc4ccccc4F)cc3C(=O)N2C)O1 | -100
C[C@@H]1CN([C@@H](C)CO)S(=O)(=O)c2ccc(C#CCC3CCCC3)cc2O[C@H]1CN(C)C(=O)c1ccccn1 | -4
CC(C)CC#Cc1cnc2c(c1)C(=O)N([C@H](C)CO)C[C@@H](C)[C@H](CN(C)CC1CCOCC1)O2 | -3
CC(C)C#Cc1ccc2c(c1)O[C@H](CN(C)C(=O)CC1CC1)[C@@H](C)CN([C@@H](C)CO)S2(=O)=O | -7
C[C@@H]1CN([C@@H](C)CO)C(=O)c2cc(/C=C/c3ccccc3)cnc2O[C@@H]1CN(C)Cc1cccc(C(=O)O)c1 | 3
CCCNC(=O)N(C)C[C@H]1Oc2cc(C#CC(C)C)ccc2S(=O)(=O)N([C@H](C)CO)C[C@@H]1C | -44
COc1ccc(-c2c(C(C)=O)c(C)nc3sc4c(c23)NC(c2ccccc2)NC4=O)cc1 (stereo unspecified) | 36*
CCCC(=O)OCCNc1cc(Sc2nccn2C)c2nonc2c1[N+](=O)[O-] | 62*
COc1ccc(S(=O)(=O)Nc2ccc3c(c2)CC(=O)N([C@H](C)CO)C[C@H](C)[C@H](CN(C)Cc2ccc(C(=O)Nc4ccccc4N)cc2)O3)cc1 | -212
CC(C)C#Cc1cnc2c(c1)C(=O)N([C@H](C)CO)C[C@H](C)[C@H](CN(C)C(=O)CC1CC1)O2 | -2
C[C@H](CO)N1C[C@H](C)[C@@H](CN(C)C(=O)C2CCC2)Oc2ncc(C#CC3CCCC3)cc2C1=O | -9
COc1ccc(C#Cc2ccc3c(c2)O[C@H](CN(C)C)[C@@H](C)CN([C@H](C)CO)S3(=O)=O)cc1 | -7
C[C@@H]1CN([C@@H](C)CO)S(=O)(=O)c2ccc(C#Cc3ccccc3F)cc2O[C@H]1CN(C)C(=O)Cc1ccccc1 | -2
SMILES | miR-122 inh
COc1ccc(OC)c(Nc2nc(N)nc(CCl)n2)c1 | 32*
C[C@H](O)C#Cc1ccc2c(c1)O[C@@H](CN(C)C)[C@@H](C)CN([C@H](C)CO)S2(=O)=O | 3
CCNC(=O)C[C@H]1CC[C@@H]2[C@@H](COc3ccc(NC(=O)c4cccc(C(F)(F)F)c4)cc3C(=O)N2C)O1 | 53*
CCC(=O)N(C)C[C@H]1Oc2ncc(C#CC3(O)CCCC3)cc2C(=O)N([C@H](C)CO)C[C@@H]1C | -6
C/C=C/c1ccc2c(c1)O[C@H](CN(C)Cc1ccccc1)[C@@H](C)CN([C@@H](C)CO)S2(=O)=O | -9
COc1ccc(C#Cc2cnc3c(c2)C(=O)N([C@@H](C)CO)C[C@H](C)[C@H](CN(C)CC2CCCC2)O3)cc1 | 11
COc1ccc(C(=O)Nc2ccc3c(c2)OC[C@@H](C)N(C)C[C@H](C)[C@@H](OC)CN(C)C3=O)cc1 | 0
C[C@@H]1CN([C@@H](C)CO)C(=O)c2cc(C#Cc3ccc(F)cc3)cnc2O[C@@H]1CN(C)CC1CCOCC1 | 0
C[C@H](CO)N1C[C@H](C)[C@@H](CN(C)S(=O)(=O)c2ccccc2F)Oc2cc(C#Cc3ccccc3)ccc2S1(=O)=O | -34
COc1ccc(C#Cc2cnc3c(c2)C(=O)N([C@@H](C)CO)C[C@@H](C)[C@H](CN(C)CC2CCOCC2)O3)cc1 | 7
COc1ccc(S(=O)(=O)Nc2cc(Cl)ccc2OC)cc1 | -138
CCC(=O)N(C)C[C@H]1Oc2ncc(C#C[C@H](C)O)cc2C(=O)N([C@@H](C)CO)C[C@H]1C | 1
COCC#Cc1cnc2c(c1)C(=O)N([C@H](C)CO)C[C@@H](C)[C@@H](CN(C)C(=O)Nc1ccc(OC)cc1)O2 | 0
C[C@@H]1CN([C@@H](C)CO)S(=O)(=O)c2ccc(C#Cc3ccccc3)cc2O[C@H]1CN(C)C(=O)Nc1ccc2c(c1)OCO2 | -9
C[C@@H]1CN([C@H](C)CO)C(=O)c2cc(C#Cc3cccnc3)cnc2O[C@H]1CN(C)S(C)(=O)=O | -1
COCC(=O)N(C)C[C@@H]1Oc2cc(-c3cccc(F)c3)ccc2S(=O)(=O)N([C@@H](C)CO)C[C@H]1C | -2
C[C@H]1CN([C@@H](C)CO)C(=O)c2cc(Br)cnc2O[C@@H]1CN(C)Cc1cccc(F)c1 | 0
C[C@@H]1CN([C@H](C)CO)S(=O)(=O)c2ccc(-c3cccnc3)cc2O[C@H]1CN(C)Cc1ccccn1 | 4
Cc1ccccc1-c1ccc2c(c1)O[C@H](CN(C)C(=O)Nc1ccccc1)[C@H](C)CN([C@@H](C)CO)S2(=O)=O | -12
COCC(=O)Nc1ccc2c(c1)C(=O)N(C)C[C@@H](OC)[C@H](C)CN(C(=O)COC)[C@H](C)CO2 | -2
CNC(=O)C[C@@H]1CC[C@@H]2[C@H](COc3ccc(NC(=O)Nc4cccc(C)c4)cc3C(=O)N2C)O1 | 47*
COCC(=O)Nc1ccc2c(c1)C(=O)N(C)[C@@H]1CC[C@@H](CC(=O)NC3CCCC3)O[C@H]1CO2 | 53*
COc1ccc(C#Cc2ccc3c(c2)O[C@H](CN(C)C(=O)NC2CCCCC2)[C@@H](C)CN([C@H](C)CO)S3(=O)=O)cc1 | -27
C[C@H](CO)N1C[C@H](C)[C@@H](CN(C)Cc2ccc3c(c2)OCO3)Oc2c(NC(=O)Nc3ccccc3)cccc2C1=O | -95
O=C(Nc1nc(-c2cc3ccccc3o2)cs1)c1ccc(S(=O)(=O)N2CCCC2)cc1 | 52*
O=S(=O)(Nc1ccc2ccccc2c1)c1ccccc1 | -170
COc1ccc(OC)c(-c2cc(C3CCN(c4cc(Cl)nc(N)n4)CC3)[nH]n2)c1 | 46*
CC(C)CC#Cc1ccc2c(c1)O[C@H](CN(C)C(=O)c1ccccc1)[C@H](C)CN([C@H](C)CO)S2(=O)=O | 42*
C[C@H](CO)N1C[C@H](C)[C@H](CN(C)Cc2cccnc2)Oc2cc(-c3ccccc3)ccc2S1(=O)=O | -1
